Source: PubChem BioAssay
The list is not random: actives were taken first. Their share in the collection is about 19%.
HT1080-NT tox: qHTS for induction of synthetic lethality in tumor cells producing 2HG: qHTS for the HT-1080-NT fibrosarcoma cell line; HT-1080-NT fibrosarcoma viability, CellTiter-Glo ATP luminescence, 48 h; AID 686970, 2013; Potency, µM (titrated, usually from 46.1 µM), actives largely listed as cytotoxic; 360,000 tested, 1.6% active;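 also: NT is the 2HG producing partner of a matched IDH1 knockdown line; nearly all actives have a fitted effect of over 55% in size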
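HT-1080-NT; 750 cells/well; 5% FBS RPMI; 48 h compound, 37 degrees C; CellTiter-Glo luminescence; curve fitting and curve-class assignment.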
KB-V1 MDR tox: qHTS assay for MDR1-selective chemotherapeutics: Primary screen using the drug-selected MDR subline cells KB-V1; KB-V1 MDR cells viability, CellTiter-Glo, 72 h; 400,000 tested, 3.4% active; Potency, µM (top dose mostly 46.1 µM), usual class: cytotoxic; AID 1347076, 2019; also: nearly all actives have a fitted effect of over 60% in size
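KB-V1, DMEM (no phenol red) + 10% FBS; cpd pin-transferred, titration series; 72 h, 37 degrees C; CellTiter-Glo, luminescence. Data normalized, curve-fit.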
KB-3-1 cytotox: qHTS assay for MDR1-selective chemotherapeutics: Primary screen using the parental adenocarcinoma cell KB-3-1; KB-3-1 viability, CellTiter-Glo ATP luminescence, 72 h; Potency, µM (doses to about 46.1 µM), actives largely listed as cytotoxic; 400,000 tested, 1.4% active; also: nearly all actives have a fitted effect of over 60% in size
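Cytotoxicity measured as CellTiter-Glo luminescence after 72 h at 37 C. Compound titrations were pinned onto drug-naive KB-3-1 parental adenocarcinoma cells grown in DMEM with 10% FBS, and normalized data fitted to concentration-response curves.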
DT40 TDP1 CPT: qHTS for Inhibitors of human tyrosyl-DNA phosphodiesterase 1 (TDP1): qHTS in cells in presence of CPT; Potency, µM (series often up to 46.2 µM), usual class: inhibitors; 420,000 tested, 12% active; AID 686979, 2013; chicken DT40 Tdp1-/-;hTDP1 cells + 20 nM CPT, ATP luminescence, 48 h; also: nearly all actives have a fitted effect of over 55% in size
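Cell growth measured by CellTiter-Glo luminescence after a minimum 48 h, 37 C compound exposure with 20 nM CPT in Tdp1-knockout DT40 cells stably expressing hTDP1, seeded 400/well; qHTS titration format.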
HT1080 IDH1KD tx: qHTS for induction of synthetic lethality in tumor cells producing 2HG: qHTS for the HT-1080-IDH1KD cell line; HT-1080 IDH1 knockdown viability, ATP luminescence, 48 h; Potency, µM (highest dose often 46.1 µM), actives largely listed as cytotoxic; 360,000 tested, 2% active
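Knockdown cells (IDH1KD HT-1080) received compounds 2 h after plating at 750 cells/well and were kept 48 h at 37 °C in 5% FBS RPMI. A CellTiter-Glo luminescence read gave % activity for curve fitting.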
DT40 TDP1 no CPT: qHTS for Inhibitors of human tyrosyl-DNA phosphodiesterase 1 (TDP1): qHTS in cells in absence of CPT. DT40 Tdp1-/- hTDP1 cells, no CPT, ATP luminescence, 48 h. Potency, µM (doses to about 46.2 µM), most hits filed as inhibitors. 420,000 tested, 15% active; also: nearly all actives have a fitted effect of over 55% in size
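Chicken DT40 Tdp1-/- cells stably complemented with human TDP1 were seeded at 400 cells/well with DMSO in place of 20 nM camptothecin. After compound pinning, cells grew at least 48 hr at 37 °C; viability read by CellTiter-Glo luminescence.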
Hits are given with their value; 0 = inactive; ? = inconclusive; - = no result shown; ! = a repeat was not active; [ ] = remark or other dose. Calls follow the shape of the dose curve; as a rule, active = well fitted curve in the direction sought with a large enough effect; inconclusive = small, poorly fitted or top-dose-only effect, or another doubt; inactive = no such curve, though single readings can be large; an effect the other way counts as inactive or inconclusive.

SMILES	HT1080-NT tox	KB-V1 MDR tox	KB-3-1 cytotox	DT40 TDP1 CPT	HT1080 IDH1KD tx	DT40 TDP1 no CPT
Cc1ccc(CCNC(=O)c2nn(C)c3c2CS(=O)(=O)c2ccccc2-3)cc1	0	0	0	?	0	?
O=C(c1ccc(Nc2nc3ccccc3n3nnnc23)cc1)N1CCN(c2ccc(F)cc2)CC1	-	0	0	10µM	-	9.2µM
Cc1cc(C)c2[nH]c(=O)c(CN(CC3CCCO3)C(=O)C3CCCO3)cc2c1 (centres undefined)	0	0	0	0	0	0
O=C(Nc1csc([N+](=O)[O-])c1)Nc1c(Cl)cccc1Cl	0	0	0	?	0	16µM
CCc1ccc(NC(=O)c2ccc(S(=O)(=O)NCc3cccnc3)cc2)cc1	0	0	0	?	0	?
COc1ccc(-c2cn3nc(N4CCC(C(=O)Nc5ccccc5OC)CC4)sc3n2)cc1	-	0	0	?	-	?
CC(C)(C)N1C(=O)Cc2c1nc(N)c1c(N)nc(N3CCCCC3CO)c(C#N)c21 (centres undefined)	0	?	?	21µM	0	18µM
CCOC(=O)/C(C#N)=C/c1ccc(-c2ccsc2C(=O)OC)o1	0	0	0	0	0	0
COC(=O)c1c(N)n(-c2ccc(OC)c(OC)c2)c2nc3ccccc3nc12	-	0	0	5.8µM	-	9.2µM
COc1ccc(CCNC(=O)CCCCCN2C(=O)[C@@H]3Cc4ccccc4CN3C2=O)cc1OC	0	?	0	21µM	0	?
CC(CNC(=O)c1ccc(Cn2c(SCc3ccccc3)nc3cccnc32)cc1)c1ccccc1 (centres undefined)	-	?	0	?	-	20.6µM
COc1ccc(N2C(=O)/C(=C\c3ccco3)N=C2SCC(=O)NC(C)(C)C)cc1Cl	0	?	?	?	0	?
c1ccc2c(NCC3CCCO3)nc(N3CCOCC3)nc2c1 (centres undefined)	0	0	0	0	0	0
O=C(Nc1cccc(C(F)(F)F)c1)c1cc(S(=O)(=O)N2CCCCC2)ccc1N1CCOCC1	0	0	0	23.1µM	0	18.4µM
COc1cccc(NC(=O)N2CCc3nc(Nc4cc(Cl)cc(Cl)c4)ncc3C2)c1	?	0	?	?	0	23.1µM
CC1CCCN(S(=O)(=O)c2ccc(C(=O)Nc3nnc(C4CC4)o3)cc2)C1 (centres undefined)	0	0	?	18µM	?	?
CC(C)Cn1c2c(c(O)c(C(=O)Nn3c(Cc4ccccc4)nc4ccccc4c3=O)c1=O)CCCC2	0	?	?	5.17µM	0	3.66µM
CN(C)c1ccc(/C=C/c2nc3ccccc3s2)cc1	?	13µM!	16.4µM!	16.4µM	?	0.1µM
CNc1cnc(-c2ccc(O)c(OC)c2)cn1	0	0	0	16.4µM	0	?
COc1ccc(CN(C)S(=O)(=O)c2nnc(NC(=O)c3ccccc3OC)s2)cc1OC	0	0	0	?	0	?
Oc1c(C(c2ccc(Cl)cc2)N2CCCC2)sc2nc(-c3ccco3)nn12 (centres undefined)	-	0	0	0	-	0
Fc1ccccc1Nc1nc(N2CCOCC2)nc(N2CCOCC2)n1	0	0	0	20.6µM	0	?
C[C@H]1Cn2cnc(C(=O)Nc3cccc(Cl)c3)c2C(=O)N1	0	0	?	?	0	11.6µM
Cc1oc(C(=O)Nc2ccc(O)cc2)cc1COc1ccccc1	0	0	0	?	?	16µM
Cc1ccc(OCC(=O)NNc2c3ccccc3nc3ccccc23)cc1	0	18.4µM	0	?	0	16.4µM
SMILES	HT1080-NT tox	KB-V1 MDR tox	KB-3-1 cytotox	DT40 TDP1 CPT	HT1080 IDH1KD tx	DT40 TDP1 no CPT
O=S(=O)(Nc1ccc(F)cc1F)c1ccc(Br)s1	-	0	0	0	-	0
COc1ccc(-c2nc3ccccc3s2)cc1NC(=O)c1cccc([N+](=O)[O-])c1C	-	0	0	0	-	0
Cc1ccc(S(=O)(=O)N[C@H](C(=O)NC2CCC(C)CC2)C(C)C)cc1 (some centres undefined)	0	0	0	?	0	18.4µM
CSc1nn(Cc2ccccc2C)c(NC(C)=O)c1S(=O)(=O)c1ccc(C)cc1	-	0	0	?	-	15µM
COC(=O)c1cn([C@H]2C[C@@H](C(=O)N3CCCCCC3)N(Cc3ccsc3)C2)nn1	-	-	-	0[9.04 µM]	-	0
COCC1CCN(C(=O)c2cc(COc3ccc4ncccc4c3)on2)CC1	0	7.3µM	?	3.7µM	0	8.2µM
ClCc1nc2ccccc2n1Cc1ccccc1	0	0	0	10.3µM	0	7.31µM
O=C1CCc2cc(S(=O)(=O)Nc3cc(F)cc(Cl)c3)c(F)cc2N1	-	0	0	-	-	-
O=c1c(-c2ccccc2)nc2cnc(Nc3ccccc3)nc2n1Cc1cccs1	-	-	-	0	-	0
Cc1cccc(C)c1NC(=O)Nc1nc(CN(C)C)cs1	?	0	0	0	0	0
COCCc1ccc(OC2(C)CCN(Cc3ccc(OC)c4ccccc34)C2)cc1 (centres undefined)	?	0	0	?	?	16µM
CCOC(=O)C1(CCCc2ccccc2)CCN(Cc2nccn2CC)CC1	?	?	0	?	?	?
CCc1ccc(CN2CCc3nc(N4CCN(c5ccccc5F)CC4)ncc3C2)cc1	-	0	0	?	-	18µM
CCC(C(=O)Nc1cc(-c2cn3cccnc3n2)ccc1C)c1ccccc1 (centres undefined)	-	-	-	0	-	0
COC(=O)[C@H]1C[C@@]2(O)CN(S(=O)(=O)c3ccc(C)cc3)C[C@@]2(OC(=O)NCc2ccco2)C[C@H]1C(=O)OC	0	0	0	0	0	0
COc1cccc(C2C(C(=O)Nc3cccnc3)=C(C)Nc3nc(SCc4ccccc4)nn32)c1 (centres undefined)	-	0	0	0	-	0
Cc1cccc2c1N(CCOc1ccccc1Cl)C(=O)C2=O	0	0	0	2.59µM	0	2.59µM
O=C(CSc1ncccn1)NC(=O)NC1CCCC1	0	?	0	0	0	0
CCCCNC(=O)c1c(O)c2cccc3c2n(c1=O)CCC3	0	0	0	0	0	?
Cc1ccccc1-c1n[nH]c(=S)n1/N=C/C=C/c1ccco1	0	0	0	?	0	18µM
